The values below come from PubChem BioAssay (NCATS).

Values joined by “and” are separate entries in the source; they are usually repeats but may differ in a detail not shown here. Equal values may be shown once. Results filed as inconclusive are left out. Active and inactive are the calls of the source. The call rests on the fitted dose curve; in most records, active means well fitted curve in the direction sought with a large enough effect; inconclusive means small, poorly fitted or top-dose-only effect, or another doubt; inactive means no such curve, though single readings can be large; an effect the other way counts as inactive or inconclusive.

The nature of assay [1]: qHTS of pediatric cancer cell lines to identify multiple opportunities for drug repurposing: Primary screen for A673 cells (AID 1347092). Further: nearly all actives have a fitted effect of over 45% in size. Further: potency means the concentration at half of the fitted maximal effect. The method, boiled down:
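A673 cells (500-1,000 cells/well in growth media) were pre-incubated 5 h at 37 degrees C, then exposed to compounds for 48 h. Viability was read as CellTiter-Glo luminescence; concentration-response curves came directly from the primary screen.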
On the technique in general: Quantitative high-throughput screening tests each substance at several concentrations.

Assay [2] can be described thus: qHTS of pediatric cancer cell lines to identify multiple opportunities for drug repurposing: Primary screen for U-2 OS cells (AID 1347096). Further: nearly all actives have a fitted effect of over 50% in size. Further: potency means the concentration at half of the fitted maximal effect. In outline: (§1)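 Cells (500-1,000/well) rested 5 h, then received compounds for 48 h; metabolically active cells were measured by CellTiter-Glo luminescence. Final concentrations spanned up to 46 µM (MIPE, 11-point) or 0.59 nM-46 µM (NPC, 8-point) in primary screens, 11-point in follow-ups.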

Assay [3] is described as follows: qHTS of pediatric cancer cell lines to identify multiple opportunities for drug repurposing: Primary screen for Saos-2 cells (AID 1347097). Further: nearly all actives have a fitted effect of over 40% in size. Further: potency means the concentration at half of the fitted maximal effect. In outline: (§2)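 CRCs from 8- or 11-point titrations (lowest final 0.59 nM NPC, 0.78 nM MIPE). Cell viability: CellTiter-Glo after 48 h incubation, 15 min room-temperature development, luminescence imaging.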
Assay [4] can be described thus: qHTS of pediatric cancer cell lines to identify multiple opportunities for drug repurposing: Primary screen for SK-N-SH cells (AID 1347098). Further: nearly all actives have a fitted effect of over 65% in size. Further: potency means the concentration at half of the fitted maximal effect. In outline: as §1
Assay [5] in a line: qHTS of pediatric cancer cell lines to identify multiple opportunities for drug repurposing: Primary screen for LAN-5 cells (AID 1347100). Further: potency means the concentration at half of the fitted maximal effect. The method, boiled down: as §1
Assay [6] in a line: qHTS of pediatric cancer cell lines to identify multiple opportunities for drug repurposing: Primary screen for Rh18 cells (AID 1347102). Further: nearly all actives have a fitted effect of over 65% in size. Further: potency means the concentration at half of the fitted maximal effect. In outline: as §1
Assay [7] is described as follows: qHTS of pediatric cancer cell lines to identify multiple opportunities for drug repurposing: Primary screen for OHS-50 cells (AID 1347103). Further: nearly all actives have a fitted effect of over 40% in size. Further: potency means the concentration at half of the fitted maximal effect. The method, boiled down: as §1
Assay [8] can be described thus: qHTS of pediatric cancer cell lines to identify multiple opportunities for drug repurposing: Primary screen for RD cells (AID 1347104). Further: nearly all actives have a fitted effect of over 55% in size. Further: potency means the concentration at half of the fitted maximal effect. In outline: as §2
Assay [9] in a line: qHTS of pediatric cancer cell lines to identify multiple opportunities for drug repurposing: Primary screen for MG 63 (6-TG R) cells (AID 1347105). Further: nearly all actives have a fitted effect of over 50% in size. Further: potency means the concentration at half of the fitted maximal effect. The method, boiled down:
as §2

Assay [10] in a line: qHTS of pediatric cancer cell lines to identify multiple opportunities for drug repurposing: Primary screen for Rh30 cells (AID 1347107). Further: series mostly up to about 46 µM; nearly all actives have a fitted effect of over 75% in size. In outline: as §1
Assay [11] can be described thus: qHTS of pediatric cancer cell lines to identify multiple opportunities for drug repurposing: Primary screen for Rh41 cells (AID 1347108). Further: nearly all actives have a fitted effect of over 70% in size. Further: potency means the concentration at half of the fitted maximal effect. In outline:
as §2

A short description of assay [12]: qHTS of pediatric cancer cell lines to identify multiple opportunities for drug repurposing: Confirmatory screen for NB1643 cells (AID 1347109). Further: potency means the concentration at half of the fitted maximal effect; nearly all actives have a fitted effect of over 45% in size. In outline: as §1
Assay [13] can be described thus: qHTS of pediatric cancer cell lines to identify multiple opportunities for drug repurposing: Primary screen for SK-N-MC cells (AID 1347093). Further: potency means the concentration at half of the fitted maximal effect. In outline:
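Metabolically active cells were quantified by ATP-dependent luminescence (CellTiter-Glo, 15 min at room temperature) following 48 h treatment. Cells had been plated at 500-1,000 per well and settled for 5 h beforehand.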

Assay [14] can be described thus: qHTS of pediatric cancer cell lines to identify multiple opportunities for drug repurposing: Primary screen for BT-37 cells (AID 1347094). Further: potency means the concentration at half of the fitted maximal effect. The method, boiled down: as §2
A short description of assay [15]: qHTS of pediatric cancer cell lines to identify multiple opportunities for drug repurposing: Primary screen for NB1643 cells (AID 1347099). Further: nearly all actives have a fitted effect of over 50% in size. Further: potency means the concentration at half of the fitted maximal effect. In outline: as §2
The nature of assay [16]: qHTS of pediatric cancer cell lines to identify multiple opportunities for drug repurposing: Primary screen for BT-12 cells (AID 1347101). Further: nearly all actives have a fitted effect of over 25% in size. Further: potency means the concentration at half of the fitted maximal effect. In outline: as §1
Assay [17] can be described thus: qHTS of pediatric cancer cell lines to identify multiple opportunities for drug repurposing: Confirmatory screen for SK-N-MC cells (AID 1347111).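 Further: potency means the concentration at half of the fitted maximal effect; cells exposed to compound for 48 h before the readout; nearly all actives have a fitted effect of over 70% in size.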 The method, boiled down: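 Seed 500-1,000 cells/well; rest 5 h at 37 degrees C. Pin-transfer compounds, 11-point titration. Incubate 48 h. Add CellTiter-Glo, 15 min RT, read luminescence.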
The nature of assay [18]: qHTS of pediatric cancer cell lines to identify multiple opportunities for drug repurposing: Primary screen for NB-EBc1 cells (AID 1347095). Further: potency means the concentration at half of the fitted maximal effect. In outline:
as §2

Assay [19] can be described thus: qHTS of pediatric cancer cell lines to identify multiple opportunities for drug repurposing: Primary screen for control Hh wild type fibroblast cells (AID 1347106).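 Further: series mostly up to about 46 µM; a drop in luminescence marks cytotoxicity and a rise apparent proliferation; nearly all actives have a fitted effect of over 55% in size.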 In outline:
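Viability after 48 h compound treatment at 37C, 500-1,000 cells/well, read as ATP luminescence with CellTiter-Glo. Primary screens used 11-point (MIPE, 0.78 nM-46 µM) or 8-point (NPC, 0.59 nM-46 µM) final concentrations; follow-up screens used 11-point dilutions.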

For the molecule `CO[C@@H]1[C@H](N(C)C(=O)c2ccccc2)C[C@H]2O[C@]1(C)n1c3ccccc3c3c4c(c5c6ccccc6n2c5c31)C(=O)NC4`, the Potency in assay [1] was 0.935 µM (active); in assay [2], 3.72 µM (active); in [3], 0.833 µM (active); in assay [4], 1.92 µM (active); in [5], 0.526 µM (active); in assay [6] it was 1.32 µM (active). Also, the figures for the Potency in assay [7], in assay [9] and in assay [12] were 2.17 µM (active), 0.743 µM (active) and 3.29 µM (active), respectively. The Potency entry in [8], in [10] and in assay [11] was “inactive” each time.

In the case of `C#Cc1cccc(Nc2ncnc3cc(OCCOC)c(OCCOC)cc23)c1`, the Potency in [13] was 1.05 µM (active) and 7.5 µM (active); in [14] it was 19.3 µM (active) and 11 µM (active); in assay [3], 16.6 µM (active); in assay [15], 5.9 µM (active); in [16] it was 24.3 µM (active); in [6], 18.7 µM (active). For the same molecule, the Potency is 19.3 µM (active) and 6.92 µM (active) in assay [7]; 11.8 µM (active) in assay [11]; 14.7 µM (active) in assay [17]. In addition, the Potency entry in assay [2], in assay [8], in [9] and in assay [10] was “inactive” throughout.

Consider `COc1ccc2c3n(c(=NC(=O)c4cccnc4)nc2c1OC)CCN3`, for which the Potency in assay [1] is 0.743 µM (active); in assay [18], 18.7 µM (active); in assay [3], 1.18 µM (active); in [4], 0.961 µM (active); in assay [15], 4.18 µM (active); in assay [5], 14.8 µM (active). Moreover, the Potency in assay [7] was 0.968 µM (active); in assay [8], 1.87 µM (active); in assay [9], 2.35 µM (active); in assay [11], 0.935 µM (active). Further, the Potency result in [16], in assay [19] and in assay [10] was “inactive” throughout.

`CCCS(=O)(=O)Nc1ccc(F)c(C(=O)c2c[nH]c3ncc(Cl)cc23)c1F`: the Potency in assay [1] was 18.7 µM (active); in [3], 11.8 µM (active); in [4], 19.2 µM (active); in [15] it was 20.9 µM (active); in [7] it was 13.7 µM (active); in assay [8], 18.7 µM (active). In assay [11], the Potency entry is “inactive”.

In the case of `Cc1ccccc1C(C(=O)NC1CCCC1)N(C(=O)Cn1cnc2ccccc21)c1cccc(F)c1` (centres undefined), the Potency entry in [1], in [18], in assay [2], in assay [4], in [5] and in assay [9] was “inactive” in each case. Also, the Potency result in assay [19] and in assay [10] was “inactive” in each case.

Regarding `Cc1cnc(Nc2ccc(OCCN3CCCC3)cc2)nc1Nc1cccc(S(=O)(=O)NC(C)(C)C)c1`, the figures for the Potency in assay [13] and in assay [15] were 18.7 µM (active) and 23.5 µM (active), respectively. The Potency entry in assay [14], in assay [18], in [2], in [3], in assay [5] and in assay [6] was “inactive” throughout. Also, the Potency result in assay [8], in [19], in assay [10] and in assay [11] was “inactive” each time.

Take `CN(C)C(=O)c1ccc(S(=O)(=O)c2ccc(NC(=O)[C@@](C)(O)C(F)(F)F)c(Cl)c2)cc1`: the Potency was 18.7 µM (active) in assay [1] and 13.7 µM (active) in assay [16]. The Potency result in assay [18], in assay [2], in [4], in assay [5], in [6] and in [19] was “inactive” each time. Further, the Potency result in [10] was “inactive”.

`COc1ccc([C@@H]2CC(=O)c3c(O)cc(O[C@@H]4O[C@H](CO[C@@H]5O[C@@H](C)[C@H](O)[C@@H](O)[C@@H]5O)[C@@H](O)[C@H](O)[C@@H]4O)cc3O2)cc1O`: the Potency in [13] is 16.6 µM (active). Also, the Potency result in [14], in assay [18], in assay [2], in assay [3], in assay [4] and in assay [15] was “inactive” throughout. Further, the Potency result in assay [5], in [16], in assay [6], in assay [7], in [8] and in [9] was “inactive” in each case. Besides, the Potency result in [19], in [10] and in [11] was “inactive” in each case.

For `CCOC(=O)C1=C[C@]2(CC)CCCN3CCc4c(n1c1ccccc41)[C@@H]32`, the Potency in assay [13] was 13.2 µM (active); in [7], 24.3 µM (active). For the same molecule, the Potency result in assay [14], in assay [18], in assay [2], in assay [15], in assay [16] and in assay [6] was “inactive” in each case. Also, the Potency result in [19], in [10] and in assay [11] was “inactive” in each case.

`CCn1c(-c2nonc2N)nc2cnc(Oc3cccc(NC(=O)c4ccc(OCCN5CCOCC5)cc4)c3)cc21`: the Potency in assay [13] is 7.43 µM (active); in [3] it was 0.662 µM (active); in assay [5], 2.96 µM (active); in [16] it was 6.11 µM (active); in assay [7] it was 15.3 µM (active). Moreover, the Potency result in assay [18], in assay [2], in assay [6], in [9] and in [19] was “inactive” each time.

Turning to `CCN(CC)CCCC(C)Nc1nc(C)cc(Nc2ccc3nc(C)cc(N)c3c2)n1` (centres undefined), the Potency entry in assay [13], in assay [14], in [18], in assay [2], in [4] and in assay [15] was “inactive” in each case. In addition, the Potency result in assay [5], in [16], in assay [6], in assay [8], in assay [9] and in assay [19] was “inactive” each time. The Potency entry in [10] and in [11] was “inactive” each time.

Take `O=C(Nc1ccc(F)c(C(F)(F)F)c1)Nc1nnc(-c2ccncc2)s1`: the Potency in assay [13] is 20.9 µM (active). Also, the Potency result in assay [14], in [2], in assay [3], in assay [5], in [6] and in assay [7] was “inactive” each time. The Potency result in assay [19] and in assay [11] was “inactive” in each case.
